Screening data from PubChem BioAssay.
Sampled rows, rich in hits. Any-hit rate of the full collection: about 7.9%.
HCV inhibitor: qHTS Assay for Inhibitors of Hepatitis C Virus (HCV) | Huh7.5.1 HCVcc-Cre infection, luciferase reporter, 44 h | Potency, µM (highest dose often 41.8 µM), inactives show at the highest dose activity change, negative = inhibition, most hits filed as inhibitors | 3.4% of 340,000 active | AID 651820, 2012; active = well fitted inhibition curve with a large enough effect; inconclusive = small, poorly fitted or top-dose-only effect, or another doubt; inactive = no such curve, though single readings can be large or run the other way; also: potency is read from the fitted curve at half-maximal effect
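Seed cells (1,000/well) for 4 h; treat with compound and infect with HCVcc-Cre, moi about 0.5. Incubate 44 h, then detect luciferase activity.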
Marburg entry inh: qHTS for inhibitors of binding or entry into cells for Marburg Virus. AID 540276, 2011. Marburg virus pseudotyped entry inhibition, cell reporter. Potency, µM (titrated, usually from 37.8 µM), without a hit: top-dose activity change, negative = inhibition, usual class: inhibitors. 1.8% of 300,000 active; calls by dose curve; tested in HEK293 cells; also: potency is read from the fitted curve at half-maximal effect
LASV entry inh: qHTS for Inhibitors of binding or entry into cells for Lassa Virus; AID 540256, 2011; 1.2% of 300,000 active; Potency, µM (titrated, usually from 37.9 µM), inactives show top-dose activity change, negative = inhibition, hits mostly inhibitors; Lassa virus pseudotype entry inhibition, cell reporter; calls by dose curve; tested in HEK293 cells; also: potency is read from the fitted curve at half-maximal effect; nearly all actives have a fitted effect of over 50% in size
FMDV inh: High Throughput Screening for Foot and Mouth Disease Virus Antivirals | FMDV antiviral cell-based qHTS | Potency, µM (titrated, usually from 57.9 µM), inactives show top-dose activity change, negative = inhibition, hits mostly inhibitors | 1.2% of 410,000 active; calls by dose curve; tested in HEK293T cells; also: read-out not given here; potency is read from the fitted curve at half-maximal effect; nearly all actives have a fitted effect of over 45% in size
HCMV inh: qHTS Assay for inhibitors of the human cytomegalovirus (HCMV); AID 1259415, 2018; 4.5% of 410,000 active; activity change, negative = inhibition, % at 57.5 µM; HFF cells, HCMV-luciferase reporter, 72 h; stronger effect = lower value; in the data active = activity change below about -60%; inconclusive = no clear call, values can overlap the other calls; inactive = above about -39%
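Steps: HFFs plated, 16 h 37C; compounds added; HCMV-luciferase added to MOI 1 PFU/cell; 72 h 37C; OneGlo reagent, 5 min room temperature; luminescence read, normalized to controls.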
* marks the source's active call; other numbers are inactive results; ! = not confirmed by another sample; [ ] = another dose, or the depositor's remark. % is scaled to controls: 0 for no effect and ±100 for the full control effect.

Screening COC1C(CO)OC(n2c3c(Cl)cccc3c3c4c(c5c6cccc(Cl)c6[nH]c5c32)C(=O)NC4=O)C(O)C1O (stereo not drawn) returned HCV inhibitor inconclusive, Marburg entry inh inconclusive, LASV entry inh inconclusive, FMDV inh -19% and HCMV inh -98*.
COc1ccc(NC(=O)c2cccc(N3C(=O)C4C5C=CC(C5)C4C3=O)c2)cc1Cl (stereo not drawn) was read as HCV inhibitor 10µM*, Marburg entry inh 12%[46.1 µM], LASV entry inh -27%, FMDV inh inconclusive and HCMV inh 13.
Cc1cccc(-c2cc3nc(C)cc(C)n3n2)c1 was read as HCV inhibitor 10µM*, Marburg entry inh inconclusive, LASV entry inh inconclusive, FMDV inh 50% and HCMV inh 172.
`O=C(Nc1ccccc1)c1cc(C2CCCN(C(=O)CCc3ccccc3)C2)on1` (stereo not drawn) gave FMDV inh 31% and HCMV inh -18.
O=C(NCCNc1ccnc2cc(Cl)ccc12)c1ccccc1F was read as HCV inhibitor 13µM*, FMDV inh inconclusive and HCMV inh -62*.
CCc1cc(-c2nnn(CCC3COCCO3)c2CC)cc(CC)c1-c1cn(Cc2ccc3ccccc3c2)nn1 (stereo not drawn) was read as FMDV inh inconclusive and HCMV inh -67*.
Screening C[N+](C)(C)CCOC(=O)CCC(=O)OCC[N+](C)(C)C returned HCV inhibitor -15%, Marburg entry inh inconclusive, LASV entry inh -8%, FMDV inh -15% and HCMV inh -77*!.
For Cc1nc2ncnn2c(C)c1CCC(=O)Oc1ccccc1 the results were HCV inhibitor 19%, Marburg entry inh 11%, LASV entry inh 1%, FMDV inh 17% and HCMV inh -60*.
`COc1ccc(Cl)cc1NC(=O)c1cn(C2CCCC2)c(=O)c2c1c1ccccc1n2C` gave Marburg entry inh inconclusive, LASV entry inh 20%[46.1 µM], FMDV inh 0% and HCMV inh -15.
CN1CCN(C(=S)c2ccc(Br)cc2)CC1 was read as HCV inhibitor 2%, Marburg entry inh -2%[46.1 µM], LASV entry inh 9%, FMDV inh -4% and HCMV inh 6.
`O=C(CN1C(=O)COc2ccc(S(=O)(=O)N3CCOCC3)cc21)Nc1ccc(F)c(Cl)c1` gave LASV entry inh -20%[46.1 µM], FMDV inh 14% and HCMV inh 5.
For C=CCNc1ncnc2c1[nH]c1ccccc12 the results were HCV inhibitor 11µM*, Marburg entry inh -24%, LASV entry inh -13%, FMDV inh inconclusive and HCMV inh -9.
For O=C(CSc1nc(-c2ccc(F)cc2)cc(C(F)(F)F)n1)NCc1ccccc1 the results were Marburg entry inh inconclusive, LASV entry inh inconclusive, FMDV inh -23% and HCMV inh -25.
`Cc1c(C(=O)Nc2cccc(C#N)c2)sc2nc3n(c(=O)c12)CCCCC3` gave LASV entry inh 23%[46.1 µM], FMDV inh -13% and HCMV inh -20.
For COc1cc(OC)c(NC(=O)C2CCN(S(=O)(=O)c3ccc4c(c3)oc(=O)n4C)CC2)cc1Cl the results were Marburg entry inh -1%[46.1 µM], LASV entry inh 1%[46.1 µM], FMDV inh -15% and HCMV inh -1.
For COc1ccc(NC(=O)c2ccccc2-c2ccc(C(F)(F)F)cc2)cc1S(=O)(=O)N1CCOCC1 the results were HCV inhibitor 1%, Marburg entry inh -38%, LASV entry inh inconclusive, FMDV inh 41% and HCMV inh -67*.
Screening CCN(CC)C(=O)CSc1nc2c(sc(=S)n2CC)c(=O)n1-c1ccccc1 returned HCV inhibitor -29%, Marburg entry inh -10%, LASV entry inh -12%, FMDV inh inconclusive and HCMV inh -72*.
For C=C(C)COc1ccc(-c2[nH]ncc2-c2ccc(Br)cc2)c(O)c1 the results were HCV inhibitor inconclusive, Marburg entry inh 3.3µM*, LASV entry inh inconclusive, FMDV inh -18% and HCMV inh -94*.
Screening CC(=O)OC[C@H]1O[C@H](CC=NOC[C@@H](C)[C@H](OCc2ccccc2)C(C)C)C=C[C@@H]1OC(C)=O returned Marburg entry inh -10%[14.2 µM].
`CCOc1ccc(NC(=O)c2ccc(CN3CCc4ccccc4C3)cc2)cc1` gave HCV inhibitor 2µM*, Marburg entry inh inconclusive, LASV entry inh -11%[46.1 µM], FMDV inh inconclusive and HCMV inh inconclusive.
For Oc1ccc2c3c1O[C@H]1c4[nH]c5c(c4C[C@@]4(O)[C@@H](C2)N(CC2CC2)CC[C@]314)C[C@]1(O)[C@H]2Cc3ccc(O)c4c3[C@@]1(CCN2CC1CC1)[C@@H]5O4 the results were Marburg entry inh -28% and FMDV inh -19%.
Screening Cc1c(C(=O)NCc2ccccc2Cl)sc2ncnc(NCC3CCCO3)c12 (stereo not drawn) returned FMDV inh -1%.
For Cc1cccc(NC(=O)CSc2nc(-c3cccs3)cc(C(F)(F)F)c2C#N)c1C the results were LASV entry inh 5%[46.1 µM], FMDV inh 3% and HCMV inh 6.
`CCOC(=O)c1c(C)oc2nc(C)nc(NCCc3ccc(OCC)cc3)c12` gave LASV entry inh 5%[46.1 µM], FMDV inh inconclusive and HCMV inh -36.
Screening O=C(c1ccc2c(c1)CCO2)N1CC2ON=C(c3c(F)cccc3Cl)C2C1 (stereo not drawn) returned HCMV inh 14.
`O=[N+]([O-])/C=C/c1c(Cl)cccc1Cl` gave HCV inhibitor 8.9µM*, Marburg entry inh 10µM*, LASV entry inh -5%, FMDV inh 7.9µM* and HCMV inh -19.
`Clc1ccc(SCNc2ccccc2Cl)cc1` gave HCV inhibitor -1%, FMDV inh -22% and HCMV inh -25.
`Cc1ccc(N2C(=O)CSC23C(=O)N(CC(=O)NC2CCCCC2)c2ccccc23)cc1C` (stereo not drawn) gave LASV entry inh -24%[46.1 µM], FMDV inh -5% and HCMV inh -2.
COC(=O)c1cnn(-c2ccc(F)cc2F)c1/C=N/NC(N)=S was read as HCV inhibitor 10µM*, FMDV inh inconclusive and HCMV inh -11.
COc1ccc(CNC(=O)N2CC3ON=C(c4ccccc4C)C3C2)cc1 (stereo not drawn) was read as HCMV inh -31.
Screening CCc1ccc(N(C(=O)c2csnn2)C(C(=O)NC2CCCC2)c2cccnc2)cc1 (stereo not drawn) returned HCV inhibitor 19%, Marburg entry inh inconclusive, LASV entry inh inconclusive, FMDV inh -2% and HCMV inh inconclusive.
`CCNC1=C(Cl)C(=O)c2ccccc2C1=O` gave HCV inhibitor inconclusive, Marburg entry inh -19%, LASV entry inh -14%, FMDV inh -25% and HCMV inh -33.
